The values that follow come from paper PMC13541613, “GHT-SELEX demonstrates unexpectedly high intrinsic sequence specificity and complex DNA binding of many human transcription factors”.

What all share (test): HT-SELEX; 20 mM HEPES pH 7, 140 mM KCl, 5 mM NaCl, 1 mM K2HPO4, 2 mM MgSO4, 100 uM EGTA, ZnSO4, 0.1% Tween20; room temperature, 1 h; high values mean tight binding
What all share (conditions): protein: ivt; tags: eGFP (N-terminal); dsDNA, one strand shown

One experiment concerns the target ZNF721 full-length (Homo sapiens, UniProt Q8TF20-2 1-923). A digest of the protocol:
(§1)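 In HEPES/KCl low-stringency buffer with Tween20, a bead-immobilised tagged transcription factor (full-length or DNA-binding-domain fragment, from HEK293 lysate or cell-free extract) was incubated with a randomized 40-base DNA library for 1 h at room temperature. DNA retained after washing was heat-eluted, amplified by PCR over successive cycles and Illumina-sequenced, giving ~3 million 60 bp reads per sample. The reported binding signal, a relative k-mer count in those selected reads, rises with tighter binding.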

The target in another experiment is ZNF721 DBD1 (Homo sapiens, UniProt Q8TF20-2 29-461). The procedure, abridged: as §1
In another experiment the target is ZNF721 DBD2 (Homo sapiens, UniProt Q8TF20-2 395-923). A digest of the protocol:
as §1

ZNF721 DBD1, sequence (Q8TF20 17-449): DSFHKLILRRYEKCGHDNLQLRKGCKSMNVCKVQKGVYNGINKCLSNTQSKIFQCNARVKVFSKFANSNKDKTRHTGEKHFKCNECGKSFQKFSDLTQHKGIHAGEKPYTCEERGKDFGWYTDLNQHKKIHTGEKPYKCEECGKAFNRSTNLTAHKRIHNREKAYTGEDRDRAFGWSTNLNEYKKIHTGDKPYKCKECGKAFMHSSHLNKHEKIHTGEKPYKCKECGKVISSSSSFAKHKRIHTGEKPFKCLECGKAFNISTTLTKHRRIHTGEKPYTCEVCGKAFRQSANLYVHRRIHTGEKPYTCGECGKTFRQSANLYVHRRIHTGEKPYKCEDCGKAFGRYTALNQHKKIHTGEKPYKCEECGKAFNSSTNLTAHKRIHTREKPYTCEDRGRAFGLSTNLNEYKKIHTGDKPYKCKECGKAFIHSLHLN
ZNF721 DBD2, sequence (Q8TF20 383-911): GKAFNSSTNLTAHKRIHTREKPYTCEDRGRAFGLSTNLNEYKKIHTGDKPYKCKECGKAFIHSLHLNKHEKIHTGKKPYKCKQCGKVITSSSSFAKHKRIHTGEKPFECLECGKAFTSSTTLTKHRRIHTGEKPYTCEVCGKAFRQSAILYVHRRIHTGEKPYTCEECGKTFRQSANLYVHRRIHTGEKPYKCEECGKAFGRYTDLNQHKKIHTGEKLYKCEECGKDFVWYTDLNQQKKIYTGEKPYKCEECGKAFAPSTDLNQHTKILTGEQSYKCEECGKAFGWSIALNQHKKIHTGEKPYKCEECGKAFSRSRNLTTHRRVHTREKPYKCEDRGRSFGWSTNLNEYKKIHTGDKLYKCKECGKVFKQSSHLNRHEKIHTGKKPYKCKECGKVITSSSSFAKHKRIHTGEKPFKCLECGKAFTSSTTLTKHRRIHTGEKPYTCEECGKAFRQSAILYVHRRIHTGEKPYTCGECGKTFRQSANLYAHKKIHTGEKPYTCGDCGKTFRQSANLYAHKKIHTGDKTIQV
ZNF721 full-length, sequence (Q8TF20 other isoform, or with tags, fused parts or gaps): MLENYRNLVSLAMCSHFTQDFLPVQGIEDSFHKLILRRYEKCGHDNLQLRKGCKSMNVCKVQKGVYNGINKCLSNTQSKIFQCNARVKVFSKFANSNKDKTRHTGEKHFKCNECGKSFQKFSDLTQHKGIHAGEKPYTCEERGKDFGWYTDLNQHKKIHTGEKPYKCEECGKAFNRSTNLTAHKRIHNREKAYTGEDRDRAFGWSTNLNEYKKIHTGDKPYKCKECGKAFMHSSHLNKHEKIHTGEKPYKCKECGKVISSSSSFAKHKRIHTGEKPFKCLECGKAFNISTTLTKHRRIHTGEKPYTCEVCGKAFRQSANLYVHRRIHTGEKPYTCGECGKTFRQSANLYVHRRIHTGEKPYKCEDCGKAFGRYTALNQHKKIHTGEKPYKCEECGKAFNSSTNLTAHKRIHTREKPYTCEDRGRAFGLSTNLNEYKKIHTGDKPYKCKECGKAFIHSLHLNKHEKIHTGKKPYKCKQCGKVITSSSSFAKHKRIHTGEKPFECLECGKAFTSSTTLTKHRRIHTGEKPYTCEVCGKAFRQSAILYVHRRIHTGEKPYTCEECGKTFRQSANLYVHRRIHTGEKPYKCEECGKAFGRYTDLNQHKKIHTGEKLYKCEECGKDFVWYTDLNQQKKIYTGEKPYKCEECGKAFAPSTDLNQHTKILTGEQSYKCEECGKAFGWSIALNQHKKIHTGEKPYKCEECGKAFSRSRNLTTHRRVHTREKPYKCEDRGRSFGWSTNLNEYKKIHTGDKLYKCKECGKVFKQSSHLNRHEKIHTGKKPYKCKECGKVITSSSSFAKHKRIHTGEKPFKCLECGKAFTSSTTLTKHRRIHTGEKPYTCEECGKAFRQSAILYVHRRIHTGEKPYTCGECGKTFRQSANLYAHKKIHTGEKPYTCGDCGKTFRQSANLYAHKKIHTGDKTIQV

As to CCCCCCCCCG, the figures for the binding signal with ZNF721 full-length, in the experiment with ZNF721 DBD1 and with ZNF721 DBD2 were 0.112 relative 10-mer count, 0.00303 relative 10-mer count and 0.00156 relative 10-mer count, respectively.

Take ACCCCGCCCC: the binding signal came to 0.188 relative 10-mer count with ZNF721 full-length, 0.00569 relative 10-mer count with ZNF721 DBD1 and 0.00192 relative 10-mer count with ZNF721 DBD2.

Turning to CCCCGCCCCC, the binding signal is 0.297 relative 10-mer count in the experiment with ZNF721 full-length, 0.0122 relative 10-mer count in the experiment with ZNF721 DBD1 and 0.00228 relative 10-mer count in the experiment with ZNF721 DBD2.

On to CACCCCTCCC, for which the figures for the binding signal with ZNF721 full-length, with ZNF721 DBD1 and with ZNF721 DBD2 were 0.181 relative 10-mer count, 0.00826 relative 10-mer count and 0.00336 relative 10-mer count, respectively.

Regarding CCCCACCTCC, the binding signal with ZNF721 full-length came to 0.24 relative 10-mer count; in the experiment with ZNF721 DBD1, 0.0128 relative 10-mer count; in the experiment with ZNF721 DBD2, 0.00575 relative 10-mer count.

Regarding GCAAAAAAAA, the figures for the binding signal with ZNF721 full-length, with ZNF721 DBD1 and with ZNF721 DBD2 were 0.118 relative 10-mer count, 0.0105 relative 10-mer count and 0.056 relative 10-mer count, respectively.

For AAAGCATACC, the binding signal with ZNF721 full-length turned out to be 0.143 relative 10-mer count; in the experiment with ZNF721 DBD1, 0.0247 relative 10-mer count; with ZNF721 DBD2, 0.0344 relative 10-mer count.

As to ACCCCCCTCC, the binding signal with ZNF721 full-length is 0.142 relative 10-mer count; in the experiment with ZNF721 DBD1, 0.00624 relative 10-mer count; with ZNF721 DBD2, 0.00336 relative 10-mer count.

As to AGCGTACCCA, the figures for the binding signal with ZNF721 full-length, with ZNF721 DBD1 and with ZNF721 DBD2 were 0.188 relative 10-mer count, 0.0311 relative 10-mer count and 0.162 relative 10-mer count, respectively.

Consider AGGGGGGAGG, for which the binding signal with ZNF721 full-length came to 0.149 relative 10-mer count; with ZNF721 DBD1, 0.00789 relative 10-mer count; with ZNF721 DBD2 it was 0.00384 relative 10-mer count.

For the sequence CCCCCACCAA, the binding signal was 0.115 relative 10-mer count with ZNF721 full-length, 0.00431 relative 10-mer count in the experiment with ZNF721 DBD1 and 0.00443 relative 10-mer count in the experiment with ZNF721 DBD2.

For GCGTACCCTA, the binding signal in the experiment with ZNF721 full-length is 0.111 relative 10-mer count; with ZNF721 DBD1, 0.0263 relative 10-mer count; with ZNF721 DBD2, 0.0775 relative 10-mer count.

Take CCCCTACCCC: the binding signal with ZNF721 full-length turned out to be 0.199 relative 10-mer count; in the experiment with ZNF721 DBD1, 0.00954 relative 10-mer count; in the experiment with ZNF721 DBD2, 0.00384 relative 10-mer count.

For the sequence CCGCCACCCA, the binding signal with ZNF721 full-length came out at 0.107 relative 10-mer count; in the experiment with ZNF721 DBD1, 0.00523 relative 10-mer count; in the experiment with ZNF721 DBD2, 0.00276 relative 10-mer count.

For AAAAAAAAAG, the binding signal in the experiment with ZNF721 full-length stood at 0.384 relative 10-mer count; with ZNF721 DBD1, 0.0474 relative 10-mer count; with ZNF721 DBD2, 0.0982 relative 10-mer count.

Consider CACCACCCAC, for which the binding signal is 0.206 relative 10-mer count with ZNF721 full-length, 0.0105 relative 10-mer count with ZNF721 DBD1 and 0.0119 relative 10-mer count in the experiment with ZNF721 DBD2.

Consider CCCCCTACCC, for which the binding signal turned out to be 0.155 relative 10-mer count with ZNF721 full-length, 0.0072 relative 10-mer count in the experiment with ZNF721 DBD1 and 0.003 relative 10-mer count with ZNF721 DBD2.

CACAAAAAAG: the binding signal with ZNF721 full-length came to 0.102 relative 10-mer count; in the experiment with ZNF721 DBD1, 0.00853 relative 10-mer count; with ZNF721 DBD2 it was 0.0405 relative 10-mer count.

Consider CCCACCCCCG, for which the binding signal with ZNF721 full-length came out at 0.214 relative 10-mer count; in the experiment with ZNF721 DBD1 it was 0.00771 relative 10-mer count; with ZNF721 DBD2, 0.00264 relative 10-mer count.

On to CAAACAAGCA, for which the binding signal is 0.102 relative 10-mer count with ZNF721 full-length, 0.00362 relative 10-mer count with ZNF721 DBD1 and 0.063 relative 10-mer count with ZNF721 DBD2.

Consider CCTTCCCCCC, for which the binding signal with ZNF721 full-length was found to be 0.104 relative 10-mer count; in the experiment with ZNF721 DBD1, 0.00472 relative 10-mer count; in the experiment with ZNF721 DBD2, 0.00264 relative 10-mer count.

CCCCCACCTC: the results for the binding signal in the experiment with ZNF721 full-length, in the experiment with ZNF721 DBD1 and with ZNF721 DBD2 were 0.198 relative 10-mer count, 0.00945 relative 10-mer count and 0.00551 relative 10-mer count, respectively.

For the sequence CCCCCCCCAC, the figures for the binding signal in the experiment with ZNF721 full-length, with ZNF721 DBD1 and with ZNF721 DBD2 were 0.257 relative 10-mer count, 0.0089 relative 10-mer count and 0.00539 relative 10-mer count, respectively.

For the sequence CAACAAAACA, the results for the binding signal with ZNF721 full-length, with ZNF721 DBD1 and with ZNF721 DBD2 were 0.111 relative 10-mer count, 0.00174 relative 10-mer count and 0.116 relative 10-mer count, respectively.

Turning to AAAGCAGGGT, the binding signal in the experiment with ZNF721 full-length was 0.272 relative 10-mer count; with ZNF721 DBD1, 0.00115 relative 10-mer count; with ZNF721 DBD2, 0.337 relative 10-mer count.

Turning to CCCACCACAC, the binding signal amounted to 0.155 relative 10-mer count with ZNF721 full-length, 0.00583 relative 10-mer count with ZNF721 DBD1 and 0.00947 relative 10-mer count with ZNF721 DBD2.

For the sequence CCCCACCCAA, the values for the binding signal with ZNF721 full-length, in the experiment with ZNF721 DBD1 and with ZNF721 DBD2 were 0.134 relative 10-mer count, 0.00431 relative 10-mer count and 0.00491 relative 10-mer count, respectively.

For AGAAAAAAAG, the binding signal in the experiment with ZNF721 full-length stood at 0.118 relative 10-mer count; with ZNF721 DBD1 it was 0.0217 relative 10-mer count; with ZNF721 DBD2 it was 0.035 relative 10-mer count.

With CTCCCCCCCC, the binding signal with ZNF721 full-length stood at 0.158 relative 10-mer count; in the experiment with ZNF721 DBD1, 0.00761 relative 10-mer count; with ZNF721 DBD2, 0.003 relative 10-mer count.

Regarding CCCTACCCCC, the binding signal with ZNF721 full-length amounted to 0.153 relative 10-mer count; with ZNF721 DBD1, 0.0083 relative 10-mer count; in the experiment with ZNF721 DBD2, 0.00587 relative 10-mer count.

Consider CCCGCCCCAC, for which the results for the binding signal with ZNF721 full-length, with ZNF721 DBD1 and in the experiment with ZNF721 DBD2 were 0.207 relative 10-mer count, 0.00784 relative 10-mer count and 0.00252 relative 10-mer count, respectively.

Turning to ACCCTCCCCC, the binding signal is 0.176 relative 10-mer count with ZNF721 full-length, 0.00766 relative 10-mer count with ZNF721 DBD1 and 0.00575 relative 10-mer count with ZNF721 DBD2.

On to CCCCCACCAC, for which the values for the binding signal with ZNF721 full-length, with ZNF721 DBD1 and with ZNF721 DBD2 were 0.312 relative 10-mer count, 0.0133 relative 10-mer count and 0.00707 relative 10-mer count, respectively.

As for CACCCACCCC, the binding signal in the experiment with ZNF721 full-length came to 0.325 relative 10-mer count; with ZNF721 DBD1, 0.0153 relative 10-mer count; in the experiment with ZNF721 DBD2, 0.003 relative 10-mer count.

GGGGAGGGGA: the figures for the binding signal with ZNF721 full-length, with ZNF721 DBD1 and in the experiment with ZNF721 DBD2 were 0.125 relative 10-mer count, 0.00674 relative 10-mer count and 0.0036 relative 10-mer count, respectively.

For AAAAAAAGAG, the binding signal came out at 0.126 relative 10-mer count in the experiment with ZNF721 full-length, 0.00949 relative 10-mer count with ZNF721 DBD1 and 0.0578 relative 10-mer count with ZNF721 DBD2.

For CCCCCTCCAC, the binding signal with ZNF721 full-length worked out at 0.179 relative 10-mer count; in the experiment with ZNF721 DBD1, 0.00908 relative 10-mer count; with ZNF721 DBD2, 0.00479 relative 10-mer count.
